Data from publication PMC5540273 (PLoS ONE, 2017).
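Note: KINOMEscan kinase panel screen.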

These compounds were tested on PIP5K2B. Details: concentration: 1 μM, replicates: in singlicate; n = 1.
`CN1c2ccc(CNc3ccc(F)cc3)cc2-c2c(cnn2C)S1(=O)=O` was tested, and the “%Inh” value was 0%. For `O=c1cc(N2CCOCC2)nc2n(Cc3cccc(C(F)(F)F)c3)ccn12` [GSK2297543], the “%Inh” value was 9%. In the case of `Fc1ccc(-c2nn3c(OCC(F)(F)F)cccc3c2-c2ccncc2)cc1` [GW514784], the “%Inh” value is reported as 18%. For `COc1cc2c(cc1OC[C@@H](O)CO)ncc1c3ccc(C#N)cc3[nH]c21`, the “%Inh” value was 42%. `Nc1nc(-c2ccc3c(N)n[nH]c3c2)cc(N2CCCC2)n1` [GSK2227430] was tested, and the “%Inh” value was 0%. `Cc1cccc(-c2nc(-c3ccc(S(C)(=O)=O)cc3)sc2-c2ccncc2)c1` was tested, and the “%Inh” value was 55%. For `NCC(NC(=O)c1cc(-c2cn[nH]c2)c(-c2ccnc3[nH]ccc23)s1)c1ccccc1.O=C(O)C(F)(F)F.O=C(O)C(F)(F)F` (stereo not shown) [GSK1325775], the “%Inh” value was 71%. With `O=C(Nc1cccc(-c2nn3ncccc3c2-c2ccnc(Nc3cccc(C(F)(F)F)c3)n2)c1)c1c(F)cccc1F` [GSK299495] the “%Inh” value was 100%. With `O=c1cc(N2CCOCC2)nc2n(Cc3cccc4ccccc34)ccn12` [GSK2333389] the “%Inh” value was 40%. In the case of `CSc1ccc(-c2cc3ncnc(SCC(=O)O)c3s2)cc1`, the “%Inh” value is reported as 20%. In the case of `O=C(NCCNc1ccnc(Nc2ccc(F)cc2)n1)c1cc2ccccc2s1` [GSK1379874], the “%Inh” value is reported as 8%. With `COc1cc2c(cc1OCCN1CCN(C)CC1)ncc1c3ccc(C#N)cc3[nH]c21` the “%Inh” value was 94.8%. With `Cc1nnc(-c2ccc3occ(-c4ccc(C(C)O)cc4)c3c2)o1` (stereo not shown) the “%Inh” value was 27%. For `COc1ccc(Nc2ncc(C#N)c(Nc3ccccc3C(N)=O)n2)cc1N1CCN(C)CC1.Cl` [GSK1558669], the “%Inh” value was 90%. With `O=C(NCCCN1CCOCC1)c1cccc(Nc2nccc(Nc3ccc(Oc4ccccc4)cc3)n2)c1` [GW663929] the “%Inh” value was 0%. In the case of `CC(=O)Nc1ccc(COc2ccc(Nc3ccnc4cc(-c5ccccn5)ccc34)cc2)cc1.Cl` [GW440148], the “%Inh” value is reported as 0%. For `c1ccc(-c2n[nH]cc2-c2ccnc3ccccc23)nc1` [GW271431], the “%Inh” value was 15%. With `COc1ccc(CNC(=O)NC2CCN(c3ccnc(Nc4ccc(OC)cc4)n3)C2)cc1` (stereo not shown) [GSK1379727] the “%Inh” value was 4%. With `O=C(c1ccc(-c2cc(-c3c[nH]nc3-c3ccccn3)ccn2)cc1)N1CCOCC1` [GW812171] the “%Inh” value was 0%. With `COc1cc(Nc2nccc(N3CCC(NC(=O)c4cccc(NC(C)=O)c4)C3)n2)cc(OC)c1OC` (stereo not shown) [GSK1379754] the “%Inh” value was 18%. With `CC(C)(C)n1cnc2c(N)ncnc21` [SKF-97359] the “%Inh” value was 24%. With `Cc1c(Cn2c(C)nn3c(=O)cc(N4CCOC(C)C4)nc23)cccc1C(F)(F)F` (stereo not shown) [GSK2344444] the “%Inh” value was 0%.
